According to PubChem BioAssay (NCI):
About 83,000 compounds went through this panel and 20% of them were active in at least one assay; those are over-represented in the sample as a whole.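 48-hour exposure, single concentration, 96-well plates; percent growth endpoint where 0 means no net growth. Active: below 10.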 A number with no mark means an inactive call. The source made the active and inactive calls.

Each compound was assayed on U251 CNS (assay: NCI-60 one-dose screen, 48 h (100 = growth as untreated, 0 = no growth, -100 = all killed)). Settings: 10 µM unless noted.
Description: Growth inhibition of the U251 human tumor cell line is measured as a screen for anti-cancer activity. Cells are grown in 96 well plates and exposed to the test compound for 48 hours. Compounds are tested at a single concentration, which is 10^-5 M for most compounds. The reported endpoint is percent growth (GI% or GIPRCNT), where numbers from 0 - 100% represent growth inhibition, and numbers from -100% - 0 represent cell death. For example, a value of 40 represents 60% growth inhibition. A value of 0 means no net growth occurred over the course of the experiment. A value of -40 indicates 40% of cells at the beginning of the experiment died by the end of the experiment. A value of -100 means all cells are dead at the end of the experiment.
NCI-60 Human Tumor Cell Lines Screen was performed using the standard one-dose NCI protocol, which is described in more detail at https://dtp.cancer.gov/discovery_development/nci-60/default.htm.
Compounds with GIPRCNT values below 10 were considered active. Activity score was based on GIPRCNT using the following formula: […]
Score is 0 for GIPRCNT values of 100 or above, 50 for GIPRCNT values of 0, and 100 for GIPRCNT values of -100.
In the case of `Oc1ccc(Cl)cc1Sc1cc(Cl)ccc1O`, the growth is reported as 93.9%.
`O=C(Nc1ccc(-n2ccc3c(NC(=O)c4ccccc4)ncnc32)cc1)c1cccc(C(F)(F)F)c1` showed a growth of 27.3%.
In the case of `CC(C)CNCC(O)COc1ccc(C(C)(C)c2ccc(OCC(O)CNCC(C)C)cc2)cc1` (stereo not given), the growth is reported as -5.63% (active).
With `Cc1cccc(NC(=O)CCc2ccc(N3C(N)=NC(N)=NC3(C)C)cc2)c1` the growth was 36.9%.
Work on `COc1cccc(/C=N/C(=S)NC2(C)C3CCC(C3)C2(C)C)c1O` (stereo not given) yielded a growth of 48.7%.
Compound `COc1ccc(-c2c(NC(=O)Nc3ccc(Cl)c(C(F)(F)F)c3)cnn2-c2ccc(S(N)(=O)=O)cc2)cc1` has a growth of 15.6%.
In the case of `CCN(CC)CC(=O)Nc1c(C)cccc1C`, the growth is reported as 106%.
Compound `O=c1c2ccccc2sc2c(N3CCCC3)nc3ccccc3c12` has a growth of 98.5%.
Compound `C=C1C(=O)O[C@H]2[C@H]1CC/C(C(=O)Nc1ccc(OC)c(C(N)=O)c1O)=C\CC[C@@]1(C)O[C@@H]21` has a growth of 82.2%.
With `C=C1C(=O)O[C@H]2[C@H]1CC/C(COC(=O)OC/C1=C/CC[C@@]3(C)O[C@H]3[C@H]3OC(=O)[C@@H](CN(C)C)[C@@H]3CC1)=C\CC[C@@]1(C)O[C@@H]21` the growth was 60.6%.
Compound `Nc1n[nH]c2cccc(C#Cc3cccc(NC(=O)c4cccc(C(F)(F)F)c4)c3)c12` has a growth of 49.4%.
`Cc1cccc(CC(=O)c2ccccc2)n1` showed a growth of 89.6%.
`Cc1cc(O[C@@H]2O[C@@H](C)[C@H](O)[C@@H](O)[C@H]2O)c2c3c(c(O[C@@H]4O[C@@H](C)[C@H](O)[C@@H](O)[C@H]4O)cc2c1)C(=O)c1c(O)cccc1C3=O` gave a growth of 82%.
`CC(C)C1(C(C)C)NC(=O)NC1=O` was tested, and the growth was 103%.
In the case of `Cc1cn(-c2nc3c(c(NCc4ccccc4)n2)COCC3)c2cccc(C(N)=O)c12`, the growth is reported as 93.5% [0.5 µM].
`OCCOCC(F)(F)F` gave a growth of 105%.
Work on `COC(=O)CCCNS(=O)(=O)c1cc(C(=O)Nc2ccc(NC(=O)c3cc(S(=O)(=O)NCCCC(=O)OC)c(O)c(O)c3O)cc2)c(O)c(O)c1O` yielded a growth of 70.3%.
With `CN(C)c1ccc(/C=N/n2c(-c3cc(F)c(Cl)cc3Cl)nn(CN3CCOCC3)c2=S)cc1` the growth was 89%.
`Nc1nc(=S)ss1` showed a growth of 107%.
Work on `C=C1C(=O)O[C@H]2[C@H]1CC/C(C(=O)NCCOCCOCC(=O)Nc1ccc(OC)c(C(N)=O)c1O)=C\CC[C@@]1(C)O[C@@H]21` yielded a growth of 89.8%.
For `CCOC(=O)c1cnc2c(OC)ccc(OC)c2c1Cl`, the growth was 109%.
With `CNC(=O)NN` the growth was 95.2%.
With `Cc1cc(Nc2ccc(Cl)c(Cl)c2)nc(N)n1` the growth was 95.3%.
Work on `N#CC1=C(N)Oc2c(ccc3ccccc23)C1c1cc(=O)oc2ccc(Cl)cc12` (stereo not given) yielded a growth of 24.4%.
With `CCOC(=O)c1noc2c1CCc1c-2cn(Cc2ccc(OC)cc2)c1-c1cc(OC)c(OC)c(OC)c1` the growth was 18.4%.
In the case of `COc1cc(NS(=O)(=O)c2ccc(N)cc2)ncn1`, the growth is reported as 102%.
With `COc1ccc(-c2cc3ccc(N(C)C)cc3nc2N)c(F)c1` the growth was 31.3%.
`C#CCn1c(-c2cc(OC)c(OC)cc2Br)nc(-c2ccccc2)c1-c1ccccc1` gave a growth of 45.4%.
In the case of `COc1cc(/C=C2/Oc3cc4occc4c(OC)c3C2=O)ccc1OCC(=O)Nc1ccncc1`, the growth is reported as 108%.
`COc1ccc(-c2[nH]c3ccccc3c2/C=C(\C#N)S(=O)(=O)c2ccccc2)cc1` showed a growth of 24.2%.
For `NC(=S)NNC1CCCCC1`, the growth was 93.6%.
Work on `C[C@]12CC[C@@H]3c4ccc(O)c(N)c4CC[C@H]3[C@@H]1CC[C@@H]2O` yielded a growth of 110%.
`NC(CCCC(N)C(=O)c1ccccc1)C(=O)O` (stereo not given) showed a growth of 102%.
`NS(=O)(=O)c1ccc(CCN2C(=O)/C(=C\c3ccc(Cl)cc3)C=C2c2ccc(Oc3ccccc3)cc2)cc1` gave a growth of 74.5%.
With `COc1cccc(-c2nc3sccn3c2-c2ccnc(NCCNC(=O)c3ccccc3)n2)c1` the growth was 102%.
Compound `O=C(NCCNc1nccc(-c2c(-c3cccc(O)c3)nc3sccn23)n1)c1ccc(N2CCOCC2)c(C(F)(F)F)c1` has a growth of 82%.
For `COc1cc(NC(=O)C#Cc2ccccc2)c(OC)cc1Cl`, the growth was 39.5%.
In the case of `C=CC(=O)Nc1cccc(Nc2nc(Nc3ccc(OCCOC(F)F)cc3)ncc2F)c1`, the growth is reported as 30.1%.
`CCn1c(SCC(=O)c2ccc(Br)cc2)nnc1-c1cc2c([nH]c3ccccc32)c(-c2cccc(O)c2)n1` was tested, and the growth was 58.5%.
`C/C(=N\N=C1/SCC(=O)N1c1ccccc1)c1ccco1` gave a growth of 102%.
